Results with a measured potency or affinity are listed apart. Results filed as inconclusive are left out. Calls of active or inactive are those of the source.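 The calls were made as follows: active = luminescence drop in HepG2 cells whose fitted half-effect dose is at most twice the top valid dose; inconclusive = flat curve with 30 to 70% signal loss, or unreliable fit; inactive = the rest.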
test: cytotoxicity in HepG2 cells, dose response, cytotoxicity control, cell-based, plate reader, dry powder (AID 651947); conditions: HepG2 viability, ATP luminescence (CellTiter-Glo), 48 h, stronger effect = lower value; at 26 µM unless noted

| Structure (SMILES) | max activity |
| --- | --- |
| Cc1cccc(CSc2nnc(-c3ccc(Cl)cc3)o2)n1 | 26% [at 0.38 µM] (inactive) |
| O=S(Cc1cn(-c2ccccc2)nn1)c1nnc(-c2ccc(Cl)cc2)o1 (stereo not given) | -41.8% [at 12 µM] (inactive) |
| c1ccc(CNCCSc2nnc(-c3ccccc3)o2)cc1 | -50.5% [at 1.6 µM] (inactive) |
| COc1ccccc1-c1nnc(SCc2ccccc2)o1 | -18.4% [at 0.195 µM] (inactive) |
| c1ccc(-c2nnc(SCCN3CCCC3)o2)cc1 | -61.1% [at 0.8 µM] (inactive) |
| FC1(F)CN(CCSc2nnc(-c3ccccc3)o2)C1 | -36.2% [at 0.8 µM] (inactive) |
| FC(F)(F)c1ccccc1-c1nnc(SCc2ccccc2)o1 | 15.6% [at 1.6 µM] (inactive) |
| N#Cc1cccc(-c2nnc(SCc3ccccc3)o2)c1 | 15.2% (inactive) |
| Fc1ccccc1CSc1nnc(-c2ccccc2)o1 | -57.5% (inactive) |
| c1ccc(CCc2nnc(SCc3ccccc3)o2)cc1 | 22.3% [at 3 µM] (inactive) |
| FC(F)(F)c1cccc(CSc2nnc(-c3ccccc3)o2)c1 | -34.6% [at 1.6 µM] (inactive) |
| Brc1ccc(CSc2nnc(-c3ccccc3)o2)cc1 | 32.4% [at 6 µM] (inactive) |
| c1ccc(CSc2nnc(-c3ccncc3)o2)cc1 | -43.6% [at 0.38 µM] (inactive) |
| c1ccc(CSc2nnc(-c3cccs3)o2)cc1 | -27.2% [at 12 µM] (inactive) |
| Fc1ccc(CSc2nnc(-c3ccc(Cl)cc3)o2)cc1 | -47.5% [at 12 µM] (inactive) |
| CS(=O)(=O)c1cccc(-c2nnc(SCc3ccccc3)o2)c1 | 26.3% [at 0.8 µM] (inactive) |
| c1ccc(-c2nnc(SCc3ccccn3)o2)cc1 | 18.8% (inactive) |
| [O-][n+]1ccccc1CSc1nnc(-c2ccccc2)o1 | -47.8% [at 1.6 µM] (inactive) |

| Structure (SMILES) | max activity |
| --- | --- |
| c1ccc(-n2cc(CSc3nnc(C4CCC4)o3)nn2)cc1 | -30.4% [at 12 µM] (inactive) |
| FC1(F)CCN(CCSc2nnc(-c3ccccc3)o2)CC1 | -22.5% [at 1.6 µM] (inactive) |
| COc1ccc(CSc2nnc(-c3ccc(Cl)cc3)o2)nc1 | 20.3% [at 0.8 µM] (inactive) |
| Cc1cccc(-c2nnc(SCc3ccccc3)o2)c1 | -20.2% [at 0.38 µM] (inactive) |
| COc1ccc(-c2nnc(SCc3ccccn3)o2)cc1 | -23.2% [at 1.6 µM] (inactive) |
| c1ccc(-c2nnc(SCCN3CCN(c4ccccc4)CC3)o2)cc1 | -48.3% [at 12 µM] (inactive) |
| Fc1ccc(-c2nnc(SCc3cn(-c4ccccc4)nn3)o2)cc1 | -8.15% (inactive) |
| FC(F)(F)c1cccc(-c2nnc(SCc3ccccc3)o2)c1 | 20.7% [at 12 µM] (inactive) |
| COCCSc1nnc(-c2ccccc2)o1 | 27.8% [at 0.195 µM] (inactive) |
| c1ccc(CSc2nnc(C3CCCC3)o2)cc1 | -59.1% [at 6 µM] (inactive) |
| Fc1cccc(CSc2nnc(-c3ccccc3)o2)c1 | -9.21% [at 12 µM] (inactive) |
| CN(C)CCSc1nnc(-c2ccccc2)o1 | -18.8% [at 0.195 µM] (inactive) |
| Fc1ccc(-c2nnc(SCc3ccccn3)o2)cc1 | -30.7% [at 1.6 µM] (inactive) |
| c1ccc(-c2nnc(SCc3cccnc3)o2)cc1 | 17.3% (inactive) |
| c1ccc(CNc2nnc(-c3ccccc3)o2)cc1 | 25.5% [at 0.195 µM] (inactive) |
| Clc1ccc(CSc2nnc(-c3ccccc3)o2)cc1 | -22.7% [at 0.8 µM] (inactive) |
| c1ccc(-c2nnc(SCC3CC3)o2)cc1 | 18.8% [at 0.38 µM] (inactive) |
